Compound activity from PubChem BioAssay.
A selection: hits, their analogues and other compounds. The true share with any hit is near 2.1%.
GRP78 ERSR act: qHTS for Inducers of the Endoplasmic Reticulum Stress Response (ERSR) in Human Glioma: qHTS. U87-MG GRP78 promoter luciferase reporter, 16 h. Potency, µM, for the others: at the highest dose activation, most hits filed as activators. 0.02% of 420,000 active; also: series mostly up to about 76 µM; % of control where 0% means no effect; nearly all actives have a fitted effect of over 35% in size
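Stably transfected U87-MG human glioma cells carrying a GRP78-based luminescent sensor were seeded at 1000 cells/well, pin-dosed with compounds and incubated 16 h. Luciferase reagent was then added, and end-point luminescence was read after 10 min at room temperature.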
A-T KAP1 phos: qHTS Assay for Identifying a Potential Treatment of Ataxia-Telangiectasia; F2112 A-T fibroblasts, KAP-1 phosphorylation AlphaLISA; neocarzinostatin DNA damage 30 min before lysis; Potency, µM (titrated, usually from 57.5 µM), inactives show top-dose activation, hits mostly activators; 0.19% of 320,000 active; also: % of control where 0% means no effect; nearly all actives have a fitted effect of over 45% in size
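hTERT-immortalized A-T patient fibroblasts (F2112), 500 cells/well in OPTI-MEM, 1% FBS, got compounds for 60 min, then NCS for 30 min at 37C. Lysates were then assayed for phospho-KAP-1 by AlphaLISA (anti-pKAP1 donor, anti-KAP1 acceptor beads), 6 hr at 25C.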
Mito fusion act: qHTS Assay for Small Molecule Inhibitors of Mitochondrial Division or Activators of Mitochondrial Fusion. S. cerevisiae fusion-defective mutant growth rescue, CellTiterGlo 48 h. Potency, µM (doses to about 46.1 µM), without a hit: at the top dose growth rescue (activation), most hits filed as activators. 0.23% of 320,000 active; also: % of control where 0% means no effect; nearly all actives have a fitted effect of over 45% in size
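Compounds are tested for their ability to restore growth of mitochondrial fusion-defective yeast strains at non-permissive 37C in YPEG medium over 48 hours. Viability is quantified by luciferase luminescence.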
aSyn yeast inh: qHTS of alpha-syn Inhibitors | Potency, µM (doses to about 46.1 µM), for the others: at the top dose growth rescue (activation), hits mostly activators | Yeast expressing alpha-synuclein, growth rescue, BacTiter-Glo, 24 h | 0.14% of 370,000 active | AID 652106, 2013; also: % of control where 0% means no effect; nearly all actives have a fitted effect of over 65% in size
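Galactose-induced alpha-syn yeast (OD600=0.02, raffinose-pregrown) + pinned cpd, 24 hr, 30 deg C; growth by BacTiter-Glo luminescence. Growth restoration scores as activation.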
Abeta yeast res: qHTS for compounds that reverse cellular toxicity of Amyloid beta (A-beta) peptide in yeast: Primary Screen; yeast expressing A-beta42, growth rescue, OD600, 48 h; response scale: 0% DMSO, 100% iron-clioquinol control; Potency, µM (top dose mostly 46.1 µM), usual class: activators; 0.063% of 410,000 active; AID 1347071, 2019; also: nearly all actives have a fitted effect of over 55% in size
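Yeast growth medium received pinned compounds, then yeast cells expressing toxic A-beta were added; plates incubated at 30 C for 48 hr. Growth read as absorbance at 600 nm, normalized to DMSO and equimolar FeCl3 plus clioquinol controls.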
TDP-43 yeast inh: qHTS of TDP-43 Inhibitors. TDP-43 expressing yeast growth rescue, BacTiter-Glo, 24 h. Potency, µM (top dose mostly 46.1 µM), inactives show at the highest dose growth rescue (activation), actives largely listed as activators. 1.8% of 410,000 active; also: % of control where 0% means no effect; nearly all actives have a fitted effect of over 50% in size
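Luminescence from BacTiter-Glo reports growth of TDP-43-expressing yeast after 24 hr at 30 deg C with compound. Cells were raffinose-pregrown to mid-log, then seeded in galactose medium at OD600=0.02.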
Active calls of the source: *; i = inactive; ? = inconclusive; / = not tested or not shown; [ ] = remark or other dose. Calls follow the shape of the dose curve; as a rule, active = well fitted curve in the direction sought with a large enough effect; inconclusive = small, poorly fitted or top-dose-only effect, or another doubt; inactive = no such curve, though single readings can be large; an effect the other way counts as inactive or inconclusive. Potency is read from the fitted curve at half-maximal effect.

SMILES	GRP78 ERSR act	A-T KAP1 phos	Mito fusion act	aSyn yeast inh	Abeta yeast res	TDP-43 yeast inh
C=C[C@]1(C)C[C@@H](OC(=O)CO)[C@]2(C)C(C)CC[C@]3(CCC(=O)[C@H]32)[C@@H](C)[C@@H]1O (stereo partly specified)	-2%	/	/	/	/	/
COc1ccc(-n2c(=O)c(CCc3ccccc3)nc3cncnc32)cc1	-4%	/	/	/	/	/
CCOC(=O)N/N=C/c1ccc(OCCSc2ccc(Cl)cc2)c(OCC)c1	-5%	8%	35µM*	9%	i	22%
CCCCN(CCCC)c1nc(-c2ccccc2)nc2ccccc12	-1%	/	/	/	i	?
COc1ccc(/C=C/C2=CC3(C)CC2(C)C(c2ccc(OC)cc2)CC3=O)cc1 (stereo unspecified)	-3%	/	/	/	/	/
CN1CCCCC1C(=O)N1CCC(Oc2cccc(CN3CCN(c4ccccn4)CC3)c2)CC1 (stereo unspecified)	-4%	/	/	/	/	/
CC(Nc1cc(N2CCN(C(=O)C(C)(C)C)CC2)ccc1[N+](=O)[O-])c1ccccc1 (stereo unspecified)	-5%	3%	0%	0%	i	20µM*
Cc1ccc(NC(=O)c2ccc(C)c(S(=O)(=O)N3CCCCCC3)c2)cc1	0%	/	/	0%	i	18µM*
COc1ccc(N2CCN(c3ncnc4scc(-c5ccc(F)cc5)c34)CC2)cc1	-2%	3%	4%	0%	i	13µM*
O=C(Nc1ccccc1)N1CCN(c2nc3ccccc3s2)CC1	0%	7%	1%	6%	i	22µM*
CCCOC(=O)c1cccc(Nc2nc(-c3cccnc3)nc3ccccc23)c1	-9%	-1%	8%	10%	i	22µM*
c1ccc2c(c1)nc(N1CCOCC1)c1nncn12	0%	5%	0%	-5%	i	0%
CCN(CC)CCOC(=O)c1cccnc1	-1%	/	/	/	/	/
CC1(OC(=O)C2CCCC2)C(=O)C=C2C=C(c3ccsc3)N(CC3CC3)C=C2C1=O (stereo unspecified)	-3%	35%	11%	1%	i	20%
CN(C)c1nc2c(Br)c(Br)c(Br)c(Br)c2[nH]1	-7%	/	4.1µM*	-16%	/	/
O=C(Oc1c(-c2ccccc2)c(=O)n2c3c(cccc13)CC2)c1cccc([N+](=O)[O-])c1	-7%	10%	1%	?	14µM*	-29%[1.82 µM]
O=c1[nH][nH]c2c1[C@H](c1ccc(Cl)cc1)O[C@H](C1CC1)C2	/	/	/	1%	i	11µM*
COc1ccccc1C(=O)OCc1c(-c2ccccc2)ncc2ccccc12	0%	10%	/	30%	i	25µM*
Cc1ccc(/C=C/C(=O)O)cc1S(=O)(=O)N1CCc2ccccc21	-3%	9%	16%	10%	i	7.9µM*
Cc1ccc2cccc(NC(=O)c3cccc4c(Cl)cccc34)c2n1	-3%	/	/	-2%	i	8%
Cc1ccc(C2=NC(C)(C)N=C2SCC(=O)Nc2ccc(Cl)cc2)cc1	-7%	-5%	3%	-9%	i	35µM*
CCCN1C(=O)/C(=C/c2ccc(C)s2)NC1=S	0%	-2%	18%	-8%	i	11µM*
O=c1cc2c(nn1Cc1ccc(F)cc1)-c1ccccc1CC2	-1%	-1%	13µM*	-8%	i	17%
